PubChem BioAssay (NCATS)
Records with an inconclusive call do not appear. Entries that show only a call come without a potency. The source made the active and inactive calls. Calls follow the shape of the dose curve; as a rule, active = well fitted cell-killing curve with a large enough effect; inconclusive = small, poorly fitted or top-dose-only effect, or effect the other way; inactive = no such curve, though single readings can be large or run the other way.

test: Quantitative highthroughput screen to assess conditional lethalithy of SEM cells grown in RPMI1640 with dialyzed fetal bovine serum (RPMI+ds) (AID 1963884); settings: SEM B-ALL cells, RPMI+dialyzed FBS, CellTiter-Glo viability, 48 h; series mostly up to 45.8 µM; also: nearly all actives have a fitted effect of over 35% in size
Description: Assay Provider: Jason Cantor Ph.D.
Department of Biochemistry
University of Wisconsin-Madison, Madison, WI, USA
Chemical screening studies have identified drug sensitivities across hundreds of cancer cell lines but most putative therapeutics fail to translate. Discovery and development of drug candidates in models that more accurately reflect nutrient levels in human blood is a major challenge. Here we performed high-throughput screens in conventional versus Human Plasma-Like Medium (HPLM) to identify compounds that were "missed" when screening using the artificial culture condition. Sets of conditional anticancer compounds spanned phases of clinical development and included non-oncology drugs were assessed. […] We also traced conditional phenotypes for several chemotherapeutics to availability of HPLM-specific metabolites and confirmed others for compounds whose reported targets are encoded by nonessential genes. Our findings establish generalizable strategies for exploiting conditional lethality in HPLM to reveal therapeutic candidates and mechanisms of action in cancer cells.
Described herein are the results of each viability screens against three cell lines: NOMO1 (an acute myeloid leukemia cell line); P12-Ichikawa (a T-cell acute lymphoblastic leukemia); and SEM (a B-cell ALL). Each assay was screened using 3 different cell culture media: homemade human plasma-Like medium with 10% dialyzed fetal bovine serum (HPLM+ds); RPMI1640 with 10% untreated FBS and 5mM glucose (RPMI+s); and RPMI1640 with 10% dialyzed fetal bovine serum and 5 mM glucose (RPMI+ds).
PROTOCOL TABLE (as described by Inglese J, Shamu CE and Guy RK. 2007)
SEQUENCE No. (e.g., 1, 2, 3, etc.); […] (e.g., Cells, Incubation, Reagent, etc.); VALUE and DESCRIPTION.
1; Cells; 5 uL; white, solid bottom 1536-well Greiner assay plate.
2; Compounds; 23 nL; Kalypsis pin tool (Wako USA) equipped with a 1536-well pin head to transfer to the assay plates.
3; Incubation; 48 hours; 37C incubation.
4; Reagent; 3 uL; CellTiter Glo (Promega).
5; Incubation; 5 min, room temperature
6; Detection; Luminescence, Viewlux PerkinElmer.
NOTES (numbers refer to Sequence numbers above)
1. Briefly, 5 ul of cell reagent was dispensed using a Multidrop Combi Dispenser. The NOMO1 and SEM cells were plated at 500 cells/well and the P12-Ichikawa line at 1000 cells/well.
2. After seeding the cells, 23 nL of MIPE 4.1 library compounds (in DMSO) were added to each plate using a Kalypsys 1536 Pintool dispenser. Bortezomib at final concentration of […] and DMSO were added to each plate as positive and negative controls respectively. For each screen, MIPE 4.1 compounds were added over an eleven-point concentration range […] in 3-fold dilutions.
3. Each plate was covered with a stainless steel gasketed lid to prevent evaporation and incubated for 48 hour at 37C, 95% relative humidity, and 5% CO2.
4-5. Three microliter CellTilter-GloTM luminescent substrate mix (Promega) reagent was added to the assay plate and incubated at room temperature for 5 min.
6. The luminescence signal was measured using a ViewLux (PerkinElmer) multiplate reader with a 2 second exposure time per plate. Data for each compound were normalized as percent viability such that measurements for DMSO and the empty well controls in each plate were defined as 100% and 0%, respectively.
Potency is read from the fitted curve at half-maximal effect.

Row | Structure (SMILES) | Potency
1 | CC(=Cc1csc(C)n1)[C@@H]1C[C@H]2O[C@]2(C)CCC[C@H](C)[C@@H](O)[C@@H](C)C(=O)C(C)(C)[C@@H](O)CC(=O)O1 | inactive
2 | Cc1ccccc1-n1c(Cn2ncc3c(N)ncnc32)nc2cccc(C)c2c1=O | inactive
3 | O=C(NCC1CCOCC1)c1cnc(Nc2ccc(Cl)cc2Cl)nc1C(F)(F)F | inactive
4 | CC(N[C@H]1C[C@H]1c1ccccc1)c1ccc2c(c1)OCCO2 (stereo not given in full) | inactive
5 | O=C(N[C@H]1CN2CCC1CC2)c1ccc(Cl)cc1 | inactive
6 | O=C(O)CNC(=O)c1c(O)c2ccccc2n(Cc2ccccc2)c1=O | inactive
7 | C[C@@H]1[C@@H](C(=O)C[C@H]2O[C@@H]3O[C@]4(C)CC[C@@H]5[C@H](C)CC[C@@H]([C@H]2C)[C@@]35OO4)O[C@@H]2O[C@]3(C)CC[C@H]4[C@H](C)CC[C@@H]1[C@@]24OO3 | 23500 nM (active)
8 | COC[C@@H](NC(C)=O)C(=O)NCc1ccccc1 | inactive
9 | C=C(C)[C@H]1Cc2c(ccc3c2O[C@@H]2COc4cc(OC)c(OC)cc4[C@@H]2C3=O)O1 | 3720 nM (active)
10 | COc1ccc2c(c[n+](C)c3c4cc5c(cc4ccc23)OCO5)c1OC | 9350 nM (active)
11 | N[C@@H](Cc1ccc(N(CCCl)CCCl)cc1)C(=O)O | 2960 nM (active)
12 | CC(C)(O)C=CC(=O)[C@](C)(O)[C@H]1[C@H](O)C[C@]2(C)[C@@H]3CC=C4[C@@H](C=C(O)C(=O)C4(C)C)[C@]3(C)C(=O)C[C@@]12C | 66.2 nM (active)
13 | O=C1C=CC[C@@H]2[C@H]3CCCN4CCC[C@@H](CN12)[C@@H]34 | inactive
14 | C[C@@H]1C[C@@H]([C@H](O)CC2CC(=O)NC(=O)C2)C(=O)[C@@H](C)C1 | 590 nM (active)
15 | CN(C)CCN(C)CCc1ccc(Cl)c(Cl)c1 | inactive
16 | COC1=C[C@@H]2[C@@H]3Cc4ccc(OC)c(O)c4[C@]2(CCN3C)CC1=O | inactive
17 | O=C1CC[C@@]2(O)[C@H]3Cc4ccc(O)c5c4[C@@]2(CCN3CC2CC2)[C@H]1O5 | inactive
18 | C#C[C@]1(O)C=C[C@@H]2[C@@H]3CCC4=CC(=O)CC[C@@H]4[C@H]3CC[C@@]21CC | inactive
19 | CC[C@@H]1[C@@H](C)O[C@@](O)([C@@H](C)[C@H](O)[C@H](C)[C@H]2OC(=O)C=CC=C[C@@H](C)[C@@H]([C@@H](C)[C@@H](O)[C@H](C)[C@@]3(O)C[C@H](O[C@H]4C[C@H](O)[C@H](O)[C@H](C)O4)[C@H](CC)[C@@H](C)O3)OC(=O)C=CC=C[C@@H]2C)C[C@H]1O[C@H]1C[C@H](O)[C@H](O)[C@H](C)O1 | 1870 nM (active)
20 | CC[C@H]1C=CC=CC[C@@H](C)[C@H](O)[C@@](C)(O)C(=O)[C@@H](C)[C@H](O)[C@@H](C)C(=O)[C@@H](C)[C@H](O)[C@@H](C)C=CC(=O)O[C@@H]2[C@@H](C)[C@H](CC1)O[C@]1(CC[C@H](C)[C@H](C[C@@H](C)O)O1)[C@H]2C | 4690 nM (active)

Row | Structure (SMILES) | Potency
21 | CCOC(=O)c1c(C(C#N)=CN)c2ccc(Cl)c(Cl)c2n1C | inactive
22 | CCNC(=O)C[C@@H]1N=C(c2ccc(Cl)cc2)c2cc(OC)ccc2-n2c(C)nnc21 | 1050 nM (active)
23 | C[C@@H]1CC[C@@]2(OC1)O[C@H]1C[C@H]3[C@@H]4CC=C5C[C@@H](O[C@@H]6O[C@H](CO)[C@@H](O[C@@H]7O[C@@H](C)[C@H](O)[C@@H](O)[C@@H]7O)[C@H](O)[C@@H]6O[C@@H]6O[C@@H](C)[C@H](O)[C@@H](O)[C@@H]6O)CC[C@]5(C)[C@@H]4CC[C@]3(C)[C@@H]1[C@H]2C | 14800 nM (active)
24 | CN(C)[C@@H]1C(=O)C(C(N)=O)=C(O)[C@@]2(O)C(=O)C3=C(O)c4c(O)cccc4[C@@](C)(O)[C@H]3C[C@@H]12 | inactive
25 | C[C@]12COC(=O)C[C@@H]1CC[C@@H]1[C@H]2CC[C@@]2(C)[C@H]1CC[C@]2(C)O | inactive
26 | Cc1[nH]nc2ccc(-c3cncc(OC[C@@H](N)Cc4c[nH]c5ccccc45)c3)cc12 | 418 nM (active)
27 | C=CCON=C(C[C@H]1O[C@@H]2O[C@]3(C)CC[C@@H]4[C@H](C)CC[C@@H]([C@H]1C)[C@@]24OO3)[C@H]1O[C@@H]2O[C@]3(C)CC[C@H]4[C@H](C)CC[C@@H]([C@@H]1C)[C@@]24OO3 | 935 nM (active)
28 | CC[C@@]1(O)C(=O)OCc2c1cc1n(c2=O)Cc2cc3ccccc3nc2-1 | 26.4 nM (active)
29 | CO[C@H]1CCC(O[C@H]2C[C@H]([C@]3(C)CC[C@]4(C[C@H](O)[C@@H](C)[C@@H]([C@@H](C)C=C(C)C(=O)[C@H](C)C[C@H](C)C(=O)O)O4)O3)O[C@]3(O[C@@H]([C@H]4O[C@@](O)(CO)[C@H](C)C[C@H]4C)C[C@H]3C)[C@H]2C)O[C@H]1C (stereo not given in full) | 1320 nM (active)
30 | CC(=Cc1csc(C)n1)[C@@H]1C[C@H]2O[C@@H]2CCC[C@H](C)[C@@H](O)[C@@H](C)C(=O)C(C)(C)[C@@H](O)CC(=O)O1 | inactive
31 | C[C@]12CC[C@H]3[C@@H](CCC4=CC(=O)CC[C@@]43C)[C@H]1CC[C@H]2OC(=O)CCC1CCCC1 | inactive
32 | O=c1cccc2n1CC1CNC[C@H]2C1 | inactive
33 | CC(C)(C)[C@]1(O)C[C@@H]2OC(=O)C[C@@]23C(=O)O[C@@H]2OC(=O)[C@H](O)C213 (stereo not given in full) | inactive
34 | CC(C)N(CCNC(=O)CN1CCCC1=O)C(C)C | inactive
35 | C[C@]12CC[C@@H]3[C@@H](CCC4=CC(=O)CC[C@@H]43)[C@@H]1CC[C@@H]2OC(=O)CCc1ccccc1 | inactive
36 | COc1ccc(C(=O)c2c(C)n(CCN3CCOCC3)c3ccccc23)cc1 | inactive
37 | C[C@@H]1[C@H](O)[C@@H](C)C=CC=CCCC=CC=CC=CC=C[C@H](O[C@H]2O[C@@H](C)[C@H](O)[C@@H](N)[C@@H]2O)CC2O[C@](O)(C[C@@H](O)[C@H](O)CC[C@@H](O)C[C@@H](O)C[C@@H](O)CC(=O)O[C@H]1C)C[C@H](O)[C@H]2C(=O)O | inactive
38 | O=[N+]([O-])c1ncc[nH]1 | inactive
39 | COc1cccc2c1[C@]13CCN(CC4CC4)[C@H](C2)[C@]1(OC)CCC(=O)C3 | inactive
40 | Cc1ncc(OC[C@@]2(c3cccc(F)c3)C[C@H]2C(=O)Nc2ccc(F)cn2)c(C)n1 | inactive
